The record followed here is PubChem BioAssay (NCATS).

Each structure is given as a SMILES string. Results filed as inconclusive are left out. The source made the active and inactive calls. Unless noted, calls follow the shape of the dose curve; as a rule, active = well fitted activation curve with a large enough effect; inconclusive = small, poorly fitted or top-dose-only effect, or another doubt; inactive = no such curve, though single readings can be large or run the other way.

Sequence of Nicotinamide N-methyltransferase (Homo sapiens) (P40261 whole entry, looked up): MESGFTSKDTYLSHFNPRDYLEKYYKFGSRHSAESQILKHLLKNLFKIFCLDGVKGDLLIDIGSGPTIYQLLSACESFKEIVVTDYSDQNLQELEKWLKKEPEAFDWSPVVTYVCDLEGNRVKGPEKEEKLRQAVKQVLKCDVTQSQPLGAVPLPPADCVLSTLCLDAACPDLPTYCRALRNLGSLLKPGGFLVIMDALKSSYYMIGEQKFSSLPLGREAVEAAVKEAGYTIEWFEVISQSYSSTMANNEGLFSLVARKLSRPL

One experiment deals with Rap guanine nucleotide exchange factor 3 (Homo sapiens) (UniProt O95398). Nature of the experiment: Counterscreen qHTS for agonist of cAMP-regulated guanine nucleotide exchange factor 3 (EPAC1) (AID 1645889). Also: nearly all actives have a fitted effect of over 40% in size. Also: potency is read from the fitted curve at half-maximal effect. As to activation: % of control where 0% means no effect. The note with it: EPAC1 Rap1B-BODIPY-GDP exchange, fluorescence; series mostly up to 154 µM; activation: at the top concentration. The procedure, abridged: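 Measured: fluorescence of BODIPY-GDP bound to Rap1B, which falls as exchange proceeds. Conditions include 50 uM competing GDP, 5 and 30 min reads, and a later cAMP challenge for antagonist detection.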
In the case of `COc1cccc2c1C(=O)c1c(O)c3c(c(O)c1C2=O)C[C@@](O)(C(C)=O)C[C@@H]3O[C@H]1C[C@H](N)[C@H](O)[C@H](C)O1`, the Potency was 14.1 µM (active).

As to `Oc1ccc(Cl)cc1Sc1cc(Cl)ccc1O`, the activation is 18.9% [at 30.8 µM] (inactive).

In the case of `COc1ccc(/C=C/C(=O)c2ccc(OC)cc2OC)cc1`, the “activation” value was 15.7% (inactive).

For the molecule `c1ccc(-c2ccc(C(c3ccccc3)n3ccnc3)cc2)cc1` (stereo unspecified), the “activation” value is 13.5% (inactive).

In another experiment the target is Catechol O-methyltransferase (Homo sapiens) (UniProt P21964). Nature of the experiment: Confirmatory Screen for Target Class Profiling of Small Molecule Inhibitors of Methyltransferases (AID 1745852; calls by dose curve; as to activity change, negative = inhibition: % is scaled to controls: 0 for no effect and ±100 for the full control effect). The note with it: MTase-Glo luminescence, SAH detection, recombinant enzyme; measured here: COMT max response; stronger effect = lower value.
Sequence of Catechol O-methyltransferase (Homo sapiens) (P21964 whole entry, looked up): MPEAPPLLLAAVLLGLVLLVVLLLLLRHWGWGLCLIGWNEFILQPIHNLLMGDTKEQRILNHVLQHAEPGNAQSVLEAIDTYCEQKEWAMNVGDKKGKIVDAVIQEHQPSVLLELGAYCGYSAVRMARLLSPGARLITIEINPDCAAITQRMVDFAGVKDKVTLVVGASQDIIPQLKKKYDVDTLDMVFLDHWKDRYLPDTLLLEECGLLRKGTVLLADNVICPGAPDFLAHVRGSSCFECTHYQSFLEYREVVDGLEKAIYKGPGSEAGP
For `CC[C@H](C)C(=O)O[C@H]1CCC=C2C=C[C@H](C)[C@H](CC[C@@H]3C[C@@H](O)CC(=O)O3)[C@H]21`, the activity is -80.2%.

On to `NC(=NCCCCCCN=C(N)/N=C(\N)Nc1ccc(Cl)cc1)/N=C(\N)Nc1ccc(Cl)cc1`, for which the activity was -5.42%.

With `CC(C)(C)CC(C)(C)c1ccc(OCCOCC[N+](C)(C)Cc2ccccc2)cc1`, the activity was -13.4%.

Take `CC(C)C[C@H]1C(=O)N2CCC[C@H]2[C@]2(O)O[C@](NC(=O)[C@@H]3C=C4c5cccc6[nH]c(Br)c(c56)C[C@H]4N(C)C3)(C(C)C)C(=O)N12`: the activity was 7.86%.

In the next experiment the target is Guanidinoacetate N-methyltransferase (Homo sapiens) (UniProt Q14353). The description is as above. The note with it: MTase-Glo luminescence, SAH detection, recombinant enzyme; at 57.3 µM (top of the series).
As for `CC[C@H](C)C(=O)O[C@H]1CCC=C2C=C[C@H](C)[C@H](CC[C@@H]3C[C@@H](O)CC(=O)O3)[C@H]21`, the activity change, negative = inhibition is -3.09%.

As for `NC(=NCCCCCCN=C(N)/N=C(\N)Nc1ccc(Cl)cc1)/N=C(\N)Nc1ccc(Cl)cc1`, the activity change, negative = inhibition was 0.888%.

Take `CC(C)(C)CC(C)(C)c1ccc(OCCOCC[N+](C)(C)Cc2ccccc2)cc1`: the activity change, negative = inhibition was -8.7%.

Take `CC(C)C[C@H]1C(=O)N2CCC[C@H]2[C@]2(O)O[C@](NC(=O)[C@@H]3C=C4c5cccc6[nH]c(Br)c(c56)C[C@H]4N(C)C3)(C(C)C)C(=O)N12`: the activity change, negative = inhibition was determined as 3.94%.

A further experiment has as its target Nicotinamide N-methyltransferase (Homo sapiens) (UniProt P40261). The experiment is described as above. The note with it: MTase-Glo luminescence, SAH detection, recombinant enzyme; measured here: NNMT max response; stronger effect = lower value.
`CC[C@H](C)C(=O)O[C@H]1CCC=C2C=C[C@H](C)[C@H](CC[C@@H]3C[C@@H](O)CC(=O)O3)[C@H]21`: the activity is -8.02%.

Take `NC(=NCCCCCCN=C(N)/N=C(\N)Nc1ccc(Cl)cc1)/N=C(\N)Nc1ccc(Cl)cc1`: the activity was -51.5%.

Consider `CC(C)(C)CC(C)(C)c1ccc(OCCOCC[N+](C)(C)Cc2ccccc2)cc1`, for which the activity is -59.7%.

Regarding `CC(C)C[C@H]1C(=O)N2CCC[C@H]2[C@]2(O)O[C@](NC(=O)[C@@H]3C=C4c5cccc6[nH]c(Br)c(c56)C[C@H]4N(C)C3)(C(C)C)C(=O)N12`, the activity was -2.85%.
